Consider seven sequences from the supplement of paper PMC6555819.

Common to all, as to experiment: PBM binding z-score (relative to random genomic background probes); higher = stronger binding; sequences stand for … in GC…GCGATTGACAGCGTAGAATGAAGG
Assay [1] concerns RARb homodimer (NR concentration 270 nM). Summed up:
(§1)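 The probes on custom Agilent 4×180K protein-binding microarrays were double-stranded, with 34-nt variable regions bearing direct-repeat seeds, single-nucleotide variants, half-site ablations and random human genomic background sequences. Incubation lasted 1 h with ligand-free nuclear receptor dimers in PBS pH 7.4, 2% milk, 0.02% Triton X-100, 1 mM DTT, 0.2 mg/mL BSA and 0.4 mg/ml salmon testes DNA. Antibodies against each partner (one per run) detected bound dimers, and fluorescence scans were regression-normalized. Binding z-scores take the random background probes as reference.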

For assay [2], the system named is RARg:RXRa (NR concentration 270 nM, RXRa partner concentration 90 nM). In outline:
as §1

For assay [3], the system named is RARg homodimer (NR concentration 270 nM). Summed up: as §1
For assay [4], the system named is RXRa DBDmut IVT, anti-RXR (DBD mutation: RXRa K156A/R161A, NR concentration 90 nM). In outline: as §1
Assay [5] deals with RXRa homodimer (NR concentration 180 nM). In outline:
as §1

For assay [6], the system named is THRa:RXRa (NR concentration 90 nM, RXRa partner concentration 90 nM). In outline:
as §1

Assay [7] deals with THRa homodimer (NR concentration 90 nM). Summed up:
as §1

The subject of assay [8] is VDR homodimer (NR concentration 270 nM). In outline: as §1

On to GTACCTAGGTGAATAGGTCGTTGATGAGTAGGCG, for which the PBM binding z-score is 1.12 in assay [1]; 1.85 in assay [2]; 0.79 in assay [3]; -0.37 in assay [4]; 1.24 in assay [5]; 1.08 in assay [6]. Besides, the figures for the PBM binding z-score in assay [7] and in assay [8] were -0.182 and 0.0472, respectively.

Take GCAGACATGTGAAACGCAGGTAACTCAGGGTGGC: the PBM binding z-score in assay [1] was -0.931; in assay [2], -0.194; in assay [3] it was -0.391; in assay [4] it was -0.691; in assay [5], -0.0899; in assay [6] it was 0.4. Besides, the PBM binding z-score in assay [7] is -0.871; in assay [8], -1.27.

Consider GCTCGGAGGACAAGGTCTGAGCTTTGTCCGTAGA, for which the PBM binding z-score in assay [1] is 0.301; in assay [2] it was -0.104; in assay [3], 0.27; in assay [4], -0.359; in assay [5] it was -0.785; in assay [6], 0.705. In addition, the PBM binding z-score in assay [7] is -0.422; in assay [8] it was -0.592.

Regarding ATAGCAAGGTGATCGTGAGGTCGTTGATACTAAC, the PBM binding z-score in assay [1] was determined as 1.29; in assay [2] it was 2.12; in assay [3], 0.811; in assay [4], 0.231; in assay [5] it was 1.31; in assay [6] it was 3.2. The PBM binding z-score in assay [7] worked out at 1.8; in assay [8] it was 1.97.

For AGAACGAGGGCAATGAGTTAATAGCACGGGTGGC, the PBM binding z-score in assay [1] amounted to 1.08; in assay [2], 1.43; in assay [3] it was 1.51; in assay [4], 1.74; in assay [5] it was 0.7; in assay [6] it was 0.999. Further, the values for the PBM binding z-score in assay [7] and in assay [8] were -0.107 and 1.99, respectively.

Regarding AGAATGAGGTTATACGGAGATCAGGGAAGAAAGT, the PBM binding z-score in assay [1] came out at 1; in assay [2], 1.95; in assay [3] it was 1.1; in assay [4], 1.68; in assay [5], 2.26; in assay [6], 2.33. Further, the PBM binding z-score in assay [7] was 0.836; in assay [8] it was 0.95.

On to ATCGAAAGGTCGCGGTGAGTATAGAGAAAGGGAA, for which the PBM binding z-score in assay [1] turned out to be 3.05; in assay [2], 5; in assay [3], 4.48; in assay [4], 1.33; in assay [5], 5.39; in assay [6], 2.84. In addition, the PBM binding z-score came to 0.211 in assay [7] and 1.06 in assay [8].
